Only some compounds are listed: those with a hit (about 8% of all), similar ones and a draw of the others.
ELG1 DNA repair: inhibitors of ELG1-dependent DNA repair in HEK293T cells; HEK293T ELG1-luciferase reporter, luminescence, 16 h; DNA damage induced by 5-fluorouridine; Potency, µM (titrated, usually from 46.1 µM), hits mostly inhibitors; hit rate 2.3% among 330,000; note: nearly all actives have a fitted effect of over 55% in size
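HEK293T cells expressing luciferase-tagged ELG1 (2,000/well) received 5-Fluorouridine plus compound or DMSO for 16 hr at 37 °C. Luciferase was read by ONE-Glo luminescence after 30 min at room temperature.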
RORgamma inh: ROR gamma (mouse) transcription inhibition; P51450; Drosophila S2 Gal4-RORgamma UAS-luciferase reporter, 20 h; Potency, µM (doses to about 53.6 µM), usual class: inhibitors; hit rate 5.4% among 310,000; note: nearly all actives have a fitted effect of over 60% in size
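Drosophila Schneider cells stably carrying a metallothionein-driven Gal4 DBD–ROR gamma fusion and a UAS-Photinus luciferase reporter were exposed to compound for 1 hr, then induced with copper sulfate (700 uM final) for 20 hr at ambient temperature before luminescence reading.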
TSHR antagonist: blocks TSH signaling through the human TSH receptor. P16473. TSHR-expressing cells, TSH-stimulated cAMP HTRF, 2 h; hits give low values. activity change, negative = inhibition, % at 11.5 µM. hit rate 0.2% among 330,000. AID 504810;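 active = activity change below a set negative limit, meaning inhibition stronger than a set level, cut at about -70% in these data; inconclusive = activity change between two set negative limits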
Target sequence (P16473 whole entry, looked up): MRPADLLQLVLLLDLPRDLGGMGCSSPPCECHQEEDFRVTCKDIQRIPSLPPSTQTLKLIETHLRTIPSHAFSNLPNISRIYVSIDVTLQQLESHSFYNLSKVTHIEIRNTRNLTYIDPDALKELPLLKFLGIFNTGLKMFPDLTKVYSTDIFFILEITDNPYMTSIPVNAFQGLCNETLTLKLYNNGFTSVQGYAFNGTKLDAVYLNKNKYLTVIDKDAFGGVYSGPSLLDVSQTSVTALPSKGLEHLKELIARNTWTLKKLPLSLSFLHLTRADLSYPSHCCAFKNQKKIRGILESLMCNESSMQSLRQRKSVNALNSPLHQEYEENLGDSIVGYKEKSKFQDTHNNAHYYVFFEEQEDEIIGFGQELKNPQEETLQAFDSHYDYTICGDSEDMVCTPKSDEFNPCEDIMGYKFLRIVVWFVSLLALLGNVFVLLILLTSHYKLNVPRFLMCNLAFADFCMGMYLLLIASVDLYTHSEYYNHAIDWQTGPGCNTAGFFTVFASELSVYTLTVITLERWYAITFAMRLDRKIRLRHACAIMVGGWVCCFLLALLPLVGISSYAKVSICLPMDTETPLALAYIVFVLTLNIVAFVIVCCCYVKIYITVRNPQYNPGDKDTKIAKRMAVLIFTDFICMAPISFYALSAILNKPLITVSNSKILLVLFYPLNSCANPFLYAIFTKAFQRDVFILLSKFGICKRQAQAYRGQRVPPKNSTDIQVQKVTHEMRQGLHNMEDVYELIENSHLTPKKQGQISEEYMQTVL
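Freshly harvested TSHR cells receive pin-tooled compound, then EC80 TSH at 4nM final. After 2 hours at 37 deg C, antibody in lysis buffer and cAMP-d2 are added; 30 minutes at ambient temperature precede the HTRF read.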
Gal4-VP16 FLuc: Gal4-VP16 reporter inhibition counter-screen | Drosophila S2 Gal4-VP16 UAS-luciferase, luminescence, 20 h | Potency, µM (highest dose often 53.6 µM), usual class: inhibitors | hit rate 3.5% among 310,000;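 note: Gal4-VP16 expression switched on by copper sulfate through the metallothionein promoter; nearly all actives have a fitted effect of over 50% in size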
FBPA coupling cs: coupling enzyme interference in Giardia aldolase counter-screen. coupling enzyme system counterscreen, AmpLite Red fluorescence. activity change, negative = inhibition, % at 58.2 µM, hits read low. hit rate 0.67% among 290,000. AID 2472; in the data active = activity change below about -30%
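First, compound is pin-transferred into glyceraldehyde-3-phosphate coupling-enzyme reagent at 57.5 uM final and held 10 min at RT. Next, substrate, coupling system and AmpLite Red are added. After 20 min RT, fluorescence (525/598 nm) is read.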
Of the large screens only hits and unclear results are named; the others gave an inactive call; ! = repeats disagree. Unless noted, calls come from the whole dose curve; as a rule, active = well fitted curve in the direction sought with a large enough effect; inconclusive = small, poorly fitted or top-dose-only effect, or another doubt; inactive = no such curve, though single readings can be large; an effect the other way counts as inactive or inconclusive.

Cc1nnc(NC(=O)C23CC4CC(CC(C4)C2)C3)s1	RORgamma inh inconclusive
CC(=O)OC1CC2C(C)(C)C(O)C=C[C@@]2(C)C2CC[C@@]3(C)C(c4ccoc4)OC(=O)C4OC43[C@]12C (stereo partly specified)	none (no result: ELG1 DNA repair, TSHR antagonist)
N#Cc1cc2c([nH]c1=S)CCCCCC2	RORgamma inh 7.1µM, Gal4-VP16 FLuc 16µM
Cc1ccc(Nc2nc(N)nc(CC#N)n2)cc1	ELG1 DNA repair inconclusive
CCOC(=O)CN(C(=O)CSc1nnc2c(n1)[nH]c1ccccc12)c1ccccc1	none
CCCCCN1CSC(=S)N(Cc2ccccc2)C1	ELG1 DNA repair inconclusive, RORgamma inh 10µM, Gal4-VP16 FLuc 18µM
Cc1nnc2c(N3CCN(C(=O)c4ccco4)CC3)nc3ccccc3n12	none (no result: FBPA coupling cs)
O=C(CN1CCN(Cc2ccccc2)CC1)NNC(=O)c1ccccc1	none (no result: RORgamma inh, Gal4-VP16 FLuc, FBPA coupling cs)
Cc1ccccc1OC1C=CC(C#Cc2ccc(Br)cc2)OC1CO (stereo unspecified)	none (no result: ELG1 DNA repair, TSHR antagonist)
COc1ccc(C(=O)Nc2ccccc2C(=O)N/N=C/c2ccccn2)cc1OC	ELG1 DNA repair inconclusive, RORgamma inh 1.3µM, Gal4-VP16 FLuc 3.2µM
CC(C)NC(=S)N/N=C/c1ccc(C(C)(C)C)cc1	ELG1 DNA repair inconclusive, RORgamma inh 0.5µM, Gal4-VP16 FLuc 2.2µM
CC(C)Cn1c(-c2csc3c2CCCC3)n[nH]c1=S	RORgamma inh 2.82µM, TSHR antagonist -82.5, Gal4-VP16 FLuc 5.01µM
CC(=O)c1cccc(S(=O)(=O)NCC(c2ccco2)N2CCCCC2)c1 (stereo unspecified)	ELG1 DNA repair 0.58µM, RORgamma inh inconclusive
COc1ccc(-c2[nH]n(-c3ccc([N+](=O)[O-])cc3)c(=O)c2C=NCCN2CCNCC2)cc1	ELG1 DNA repair inconclusive, RORgamma inh 14.1µM, Gal4-VP16 FLuc inconclusive
O[C@@H]1COC2[C@@H](O)CO[C@@H]21 (stereo partly specified)	none (no result: ELG1 DNA repair, TSHR antagonist)
Cc1nc2cc(-c3cccc(F)c3)nn2c(C)c1CCC(=O)NC(C)CCc1ccco1 (stereo unspecified)	ELG1 DNA repair inconclusive, RORgamma inh 11.2µM
CCC(=O)O[C@]1(C(=O)CCl)[C@@H](C)CC2C3C[C@H](F)C4=CC(=O)C=CC4(C)[C@@]3(F)C(O)CC21C (stereo partly specified)	none (no result: ELG1 DNA repair, TSHR antagonist, FBPA coupling cs)
C/C(=N/NC(=O)CNC(=O)c1ccccn1)c1ccccc1	ELG1 DNA repair inconclusive
O=C(N1CCOCC1)N1CCN(S(=O)(=O)c2cccc([N+](=O)[O-])c2)CC1	none
CC/C(O)=C(/C#N)c1nnc2n1CCCCC2	RORgamma inh 20µM, Gal4-VP16 FLuc inconclusive
O=C(O)CCc1ccc(-c2cccs2)o1	ELG1 DNA repair inconclusive, RORgamma inh 11µM, Gal4-VP16 FLuc inconclusive
Cc1ccc(Oc2ccc(OCC(=O)NC3CCS(=O)(=O)C3)cc2)cc1 (stereo unspecified)	ELG1 DNA repair 12µM, RORgamma inh inconclusive
COC(=O)c1cc(NC(=O)COC(=O)CN2C(=O)C3CC=CCC3C2=O)cc(C(=O)OC)c1 (stereo unspecified)	none (no result: RORgamma inh, Gal4-VP16 FLuc, FBPA coupling cs)
O=C(NC(=S)Nc1cccc(C(F)(F)F)c1)c1ccc2nonc2c1	RORgamma inh 3.16µM, Gal4-VP16 FLuc 10µM
CC#CCN1c2ccccc2[C@]23C[C@@H](C(=O)OC)N(S(=O)(=O)c4c(C)noc4C)C2=NC(C(=O)OC)=C(C(=O)OC)[C@H]13	none (no result: ELG1 DNA repair, RORgamma inh, TSHR antagonist, Gal4-VP16 FLuc)
Cc1cccc(NC(=O)NCc2ccc3c(c2)cc(C)n3C)c1	Gal4-VP16 FLuc inconclusive
COc1ccc(Cn2c(CCC(=O)NCCC(C)C)nc3ncccc3c2=O)cc1	none
O=C(CN1CC[n+]2c(-c3ccccc3)csc21)c1ccc(Br)cc1	ELG1 DNA repair 16µM, RORgamma inh inconclusive, Gal4-VP16 FLuc inconclusive
COc1ccc(Nc2nc(N3CCCCC3)c3ccccc3n2)cc1	RORgamma inh 18µM, Gal4-VP16 FLuc 7.1µM
CN=c1scc(C)n1/N=C/c1cc(Br)c(O)c(Br)c1	none
Cc1ccc(-n2c(-c3ccc(Cl)cc3Cl)n[nH]c2=S)cc1	RORgamma inh 3.2µM, Gal4-VP16 FLuc 5µM
O=C(NNc1ccccn1)C(=O)NNS(=O)(=O)c1ccc(Cl)cc1	RORgamma inh inconclusive
O=C(COC(=O)c1cccc(F)c1)Nc1ccc(Cl)cn1	none (no result: RORgamma inh, TSHR antagonist, Gal4-VP16 FLuc, FBPA coupling cs)
Cc1c(CCC(=O)N2CCC(C(=O)O)(c3ccccc3)CC2)c(=O)oc2cc3oc4c(c3cc12)CCCC4	RORgamma inh 1.1µM, Gal4-VP16 FLuc inconclusive
Cc1cccc(/C(N)=N/OC(=O)c2ccc(F)cc2)c1	ELG1 DNA repair inconclusive, RORgamma inh 8.9µM, Gal4-VP16 FLuc 22µM
CN1CCC(N(C)C(=O)c2ccc(Cl)c(S(=O)(=O)N3CCc4ccccc43)c2)CC1	none (no result: RORgamma inh, Gal4-VP16 FLuc, FBPA coupling cs)
O=C(COc1ccc2ccccc2c1Br)N1CCCCC1	ELG1 DNA repair inconclusive (no result: FBPA coupling cs)
CCCc1cc(=O)n2nc(N3CCC(C(=O)NCc4ccco4)CC3)sc2n1	none (no result: FBPA coupling cs)
COCCCn1c(-c2ccccc2Cl)n[nH]c1=S	RORgamma inh 16µM, Gal4-VP16 FLuc inconclusive
CCOc1ccc(S(=O)(=O)N2CCCC(C(=O)Nc3ccccc3)C2)cc1 (stereo unspecified)	ELG1 DNA repair inconclusive, RORgamma inh inconclusive
Cc1ccsc1/C=N/NC(=O)c1cccnc1	RORgamma inh inconclusive, Gal4-VP16 FLuc 12.6µM
COc1ccccc1NC(=O)CSc1nnc(C)s1	none
O=C(CSCc1c(F)cccc1Cl)NCc1cccnc1	none
Cc1csc(SCC(=O)Nc2sc3c(c2C#N)CCC3)n1	none
O=C1NC(=O)[C@@H]2C3c4ccccc4C=CN3[C@H](C(=O)c3cccs3)[C@H]12 (stereo partly specified)	ELG1 DNA repair inconclusive, RORgamma inh inconclusive, Gal4-VP16 FLuc inconclusive, FBPA coupling cs -43.4
CCc1cccc(Nc2c3c(nc4ncnn24)CCC3)c1	RORgamma inh 10µM, Gal4-VP16 FLuc 15.8µM
CCOc1cc(/C=N/NC(=O)c2cccc([N+](=O)[O-])c2)ccc1OS(=O)(=O)c1ccccc1	ELG1 DNA repair inconclusive, RORgamma inh 7.9µM, Gal4-VP16 FLuc 14µM (no result: FBPA coupling cs)
NC(=O)CC(NC(=O)Cc1ccc(Br)cc1)c1ccc(N2CCC(N3CCCCC3)CC2)c([N+](=O)[O-])c1 (stereo unspecified)	ELG1 DNA repair inconclusive
Cc1cc(SCC(=O)c2cccs2)n2nc(C)c(-c3ccccc3)c2n1	ELG1 DNA repair inconclusive, RORgamma inh 3.16µM, Gal4-VP16 FLuc 5.62µM
CCOC(=O)N/N=C1/C[C@@H](O)[C@@H](O)[C@@H]2[C@@H]3C(=O)N(C(C)(C)C)C(=O)[C@H]3CC[C@@H]12	none (no result: ELG1 DNA repair, TSHR antagonist)
O=C(Nc1nnc(-c2ccccn2)o1)c1cccc(Cl)c1	ELG1 DNA repair inconclusive, RORgamma inh 0.708µM, Gal4-VP16 FLuc 1µM
Cn1cccc1CNC(=S)Nc1ccccc1Cl	RORgamma inh 6.3µM
CNC(=S)N/N=C(\C)c1ccc(C(C)(C)C)cc1	ELG1 DNA repair inconclusive, RORgamma inh 1.12µM, Gal4-VP16 FLuc 0.891µM
COc1ccccc1/C=C/C=N/NC(=O)c1cccs1	ELG1 DNA repair inconclusive, RORgamma inh 7.9µM, Gal4-VP16 FLuc inconclusive
Nc1nc2ccc(S(=O)(=O)N3CCCCC3)cc2s1	RORgamma inh 13µM, Gal4-VP16 FLuc inconclusive

High-throughput results: PubChem BioAssay, National Center for Advancing Translational Sciences (NCATS)
